# Reference: PMC7862700, “An all-to-all approach to the identification of sequence-specific readers for epigenetic DNA modifications on cytosine”
# Assays:
# Test in all cases: DAPPL (digital affinity profiling via proximity ligation, sequencing); 10 mM Tris-HCl pH 7.5, 50 mM NaCl, 1 mM DTT, 4% glycerol, room temperature, 30 min; GST-TFs on glutathione beads, 16-mer random dsDNA library, 0.1% formaldehyde crosslink after washing; high values mean tight binding
# FEV = target: T1, FEV (Homo sapiens, UniProt Q99581 1-238); settings: protein: recombinant; tags: N-terminal GST; dsDNA, one strand shown
# T1 sequence: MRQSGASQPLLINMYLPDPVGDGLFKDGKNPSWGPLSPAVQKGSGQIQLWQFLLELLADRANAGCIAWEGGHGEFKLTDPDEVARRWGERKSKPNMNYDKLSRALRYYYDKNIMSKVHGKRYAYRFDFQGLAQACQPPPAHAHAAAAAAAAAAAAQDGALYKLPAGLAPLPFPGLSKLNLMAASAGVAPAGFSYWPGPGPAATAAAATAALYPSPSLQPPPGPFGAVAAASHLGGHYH
# Procedure, shortened: (§1)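 Human transcription factors were made in yeast as GST fusions, captured on glutathione beads and barcoded with DNA. With a tag-only sample included, the pool was incubated with 200 nmole of a random double-stranded 16-mer DNA library in Tris/NaCl/DTT/glycerol buffer at room temperature for 30 min, then crosslinked with 0.1% formaldehyde after washing, ligated by proximity, amplified and sequenced. For binding signal, each hexamer's read frequency for a factor is divided by its frequency for the tag-only sample.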
# ETV5 = ETV5 (Homo sapiens, UniProt P41161 1-510); settings: protein: recombinant; tags: N-terminal GST; dsDNA, one strand shown
# Procedure, shortened: as §1
# HSF1 = HSF1 (Homo sapiens, UniProt Q00613 1-529); settings: protein: recombinant; tags: N-terminal GST; chain copies: 3; dsDNA, one strand shown
# Procedure, shortened: as §1
# SPIC = target: T2, SPIC (Homo sapiens, UniProt Q8N5J4 1-248); settings: protein: recombinant; tags: N-terminal GST; dsDNA, one strand shown
# T2 sequence: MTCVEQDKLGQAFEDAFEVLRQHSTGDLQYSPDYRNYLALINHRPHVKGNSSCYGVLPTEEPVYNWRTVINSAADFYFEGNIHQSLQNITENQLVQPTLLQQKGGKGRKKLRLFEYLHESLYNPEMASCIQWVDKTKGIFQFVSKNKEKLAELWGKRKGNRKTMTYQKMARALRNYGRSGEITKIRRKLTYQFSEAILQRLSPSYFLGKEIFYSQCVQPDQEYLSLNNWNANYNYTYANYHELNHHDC
# Procedure, shortened: as §1
# ELF4 = ELF4 (Homo sapiens, UniProt Q99607 1-663); settings: protein: recombinant; tags: N-terminal GST; dsDNA, one strand shown
# Procedure, shortened: as §1
# ELK4 = target: T3, ELK4 (Homo sapiens, UniProt P28324-2 1-405); settings: protein: recombinant; tags: N-terminal GST; dsDNA, one strand shown
# T3 sequence: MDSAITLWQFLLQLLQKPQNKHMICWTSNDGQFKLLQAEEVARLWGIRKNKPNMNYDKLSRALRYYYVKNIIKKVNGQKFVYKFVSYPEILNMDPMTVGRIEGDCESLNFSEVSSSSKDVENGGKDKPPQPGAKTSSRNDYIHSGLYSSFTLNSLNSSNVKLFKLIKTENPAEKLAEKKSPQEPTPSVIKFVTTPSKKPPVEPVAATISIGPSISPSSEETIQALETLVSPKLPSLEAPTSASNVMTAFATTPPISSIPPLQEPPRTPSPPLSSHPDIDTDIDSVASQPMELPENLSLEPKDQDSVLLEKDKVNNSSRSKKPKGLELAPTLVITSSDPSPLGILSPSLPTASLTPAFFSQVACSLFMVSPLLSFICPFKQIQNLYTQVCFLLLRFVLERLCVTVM
# Procedure, shortened: as §1
# ETV2 = target: T4, ETV2 (Homo sapiens, UniProt O00321 1-342); settings: protein: recombinant; tags: N-terminal GST; dsDNA, one strand shown
# T4 sequence: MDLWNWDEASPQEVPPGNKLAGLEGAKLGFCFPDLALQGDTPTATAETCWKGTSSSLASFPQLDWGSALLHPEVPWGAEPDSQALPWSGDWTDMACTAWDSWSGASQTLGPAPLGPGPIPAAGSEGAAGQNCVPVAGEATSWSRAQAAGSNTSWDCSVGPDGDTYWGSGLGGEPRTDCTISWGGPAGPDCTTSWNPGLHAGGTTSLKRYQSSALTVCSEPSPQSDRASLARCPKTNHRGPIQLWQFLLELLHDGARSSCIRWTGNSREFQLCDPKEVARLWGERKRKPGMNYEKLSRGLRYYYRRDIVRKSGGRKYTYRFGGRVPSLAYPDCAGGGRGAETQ
# Procedure, shortened: as §1
# ELF3 = target: T5, ELF3 (Homo sapiens, UniProt P78545 1-371); settings: protein: recombinant; tags: N-terminal GST; dsDNA, one strand shown
# T5 sequence: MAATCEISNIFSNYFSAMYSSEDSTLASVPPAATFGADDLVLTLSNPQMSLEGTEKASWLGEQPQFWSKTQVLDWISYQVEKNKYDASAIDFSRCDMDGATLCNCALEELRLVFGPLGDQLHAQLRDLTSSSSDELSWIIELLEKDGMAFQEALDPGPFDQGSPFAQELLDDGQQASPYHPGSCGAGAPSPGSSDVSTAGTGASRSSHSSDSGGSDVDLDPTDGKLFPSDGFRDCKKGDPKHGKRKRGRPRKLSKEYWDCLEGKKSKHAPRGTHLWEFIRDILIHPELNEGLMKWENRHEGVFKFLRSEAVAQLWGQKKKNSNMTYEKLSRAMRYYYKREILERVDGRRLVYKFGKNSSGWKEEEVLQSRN
# Procedure, shortened: as §1
# CRX = CRX (Homo sapiens, UniProt O43186 1-299); settings: protein: recombinant; tags: N-terminal GST; dsDNA, one strand shown
# Procedure, shortened: as §1
# ETV1 = ETV1 (Homo sapiens, UniProt P50549 1-477); settings: protein: recombinant; tags: N-terminal GST; dsDNA, one strand shown
# Procedure, shortened: as §1
# ERF = target: T6, ERF (Homo sapiens, UniProt P50548 1-548); settings: protein: recombinant; tags: N-terminal GST; dsDNA, one strand shown
# T6 sequence: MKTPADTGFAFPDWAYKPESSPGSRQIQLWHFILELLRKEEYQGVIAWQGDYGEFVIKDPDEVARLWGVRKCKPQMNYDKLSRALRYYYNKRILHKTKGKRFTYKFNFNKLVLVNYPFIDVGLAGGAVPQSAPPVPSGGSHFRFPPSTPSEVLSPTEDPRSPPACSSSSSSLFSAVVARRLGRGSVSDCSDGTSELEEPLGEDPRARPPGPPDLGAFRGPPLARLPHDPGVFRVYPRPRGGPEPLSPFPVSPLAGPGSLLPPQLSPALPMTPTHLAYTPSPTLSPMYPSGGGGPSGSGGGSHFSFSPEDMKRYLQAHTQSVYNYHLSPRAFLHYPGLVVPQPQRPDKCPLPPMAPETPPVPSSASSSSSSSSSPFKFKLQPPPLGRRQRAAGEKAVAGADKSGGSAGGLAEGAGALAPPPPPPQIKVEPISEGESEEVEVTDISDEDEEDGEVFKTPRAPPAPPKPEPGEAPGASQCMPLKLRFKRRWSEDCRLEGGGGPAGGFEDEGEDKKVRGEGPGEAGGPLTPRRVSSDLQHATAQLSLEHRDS
# Procedure, shortened: as §1
# ETV3L = target: T7, ETV3L (Homo sapiens, UniProt Q6ZN32 1-361); settings: protein: recombinant; tags: N-terminal GST; dsDNA, one strand shown
# T7 sequence: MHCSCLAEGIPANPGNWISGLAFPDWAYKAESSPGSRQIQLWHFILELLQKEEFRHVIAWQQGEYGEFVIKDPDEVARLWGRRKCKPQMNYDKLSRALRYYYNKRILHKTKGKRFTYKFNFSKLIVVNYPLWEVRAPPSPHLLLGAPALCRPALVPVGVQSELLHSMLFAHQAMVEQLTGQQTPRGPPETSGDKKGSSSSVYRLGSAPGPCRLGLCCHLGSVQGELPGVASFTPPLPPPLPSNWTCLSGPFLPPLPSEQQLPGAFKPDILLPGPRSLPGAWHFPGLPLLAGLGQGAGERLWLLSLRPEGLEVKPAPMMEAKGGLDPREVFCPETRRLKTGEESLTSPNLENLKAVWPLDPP
# Procedure, shortened: as §1
# ETS2 = target: T8, ETS2 (Homo sapiens, UniProt P15036 1-469); settings: protein: recombinant; tags: N-terminal GST; dsDNA, one strand shown
# T8 sequence: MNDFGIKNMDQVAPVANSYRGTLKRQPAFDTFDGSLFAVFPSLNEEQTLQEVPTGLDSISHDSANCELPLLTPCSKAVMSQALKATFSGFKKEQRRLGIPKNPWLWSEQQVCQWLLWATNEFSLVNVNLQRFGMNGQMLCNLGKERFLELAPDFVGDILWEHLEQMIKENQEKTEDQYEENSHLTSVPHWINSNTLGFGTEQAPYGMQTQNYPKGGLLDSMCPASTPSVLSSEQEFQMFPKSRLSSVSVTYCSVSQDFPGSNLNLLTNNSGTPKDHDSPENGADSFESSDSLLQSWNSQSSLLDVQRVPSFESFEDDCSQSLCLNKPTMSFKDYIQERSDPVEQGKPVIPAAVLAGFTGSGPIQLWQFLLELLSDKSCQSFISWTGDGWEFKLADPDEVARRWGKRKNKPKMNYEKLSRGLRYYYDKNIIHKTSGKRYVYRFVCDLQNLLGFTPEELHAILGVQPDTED
# Procedure, shortened: as §1
# SPDEF = target: T9, SPDEF (Homo sapiens, UniProt O95238 1-335); settings: protein: recombinant; tags: N-terminal GST; dsDNA, one strand shown
# T9 sequence: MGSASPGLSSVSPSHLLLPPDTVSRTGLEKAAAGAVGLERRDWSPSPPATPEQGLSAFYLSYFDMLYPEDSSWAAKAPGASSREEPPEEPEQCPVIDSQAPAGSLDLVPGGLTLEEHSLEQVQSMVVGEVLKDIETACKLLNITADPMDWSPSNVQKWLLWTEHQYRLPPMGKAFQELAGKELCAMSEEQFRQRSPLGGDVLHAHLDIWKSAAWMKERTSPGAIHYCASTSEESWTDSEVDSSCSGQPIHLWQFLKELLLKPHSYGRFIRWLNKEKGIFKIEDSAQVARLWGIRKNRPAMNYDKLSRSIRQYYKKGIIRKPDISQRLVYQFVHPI
# Procedure, shortened: as §1
# ETV7 = target: T10, ETV7 (Homo sapiens, UniProt Q9Y603 1-341); settings: protein: recombinant; tags: N-terminal GST; dsDNA, one strand shown
# T10 sequence: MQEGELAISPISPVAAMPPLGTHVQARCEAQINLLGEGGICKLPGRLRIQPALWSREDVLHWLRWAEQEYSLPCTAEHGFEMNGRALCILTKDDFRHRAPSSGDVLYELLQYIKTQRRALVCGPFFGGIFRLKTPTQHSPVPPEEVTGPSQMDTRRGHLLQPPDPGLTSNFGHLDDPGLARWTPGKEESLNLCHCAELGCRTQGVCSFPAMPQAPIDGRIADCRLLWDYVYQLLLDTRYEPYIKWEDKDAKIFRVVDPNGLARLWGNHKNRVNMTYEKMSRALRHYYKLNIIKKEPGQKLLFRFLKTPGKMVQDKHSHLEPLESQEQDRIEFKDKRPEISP
# Procedure, shortened: as §1
# ELF5 = target: T11, ELF5 (Homo sapiens, UniProt Q9UKW6-2 1-255); settings: protein: recombinant; tags: N-terminal GST; dsDNA, one strand shown
# T11 sequence: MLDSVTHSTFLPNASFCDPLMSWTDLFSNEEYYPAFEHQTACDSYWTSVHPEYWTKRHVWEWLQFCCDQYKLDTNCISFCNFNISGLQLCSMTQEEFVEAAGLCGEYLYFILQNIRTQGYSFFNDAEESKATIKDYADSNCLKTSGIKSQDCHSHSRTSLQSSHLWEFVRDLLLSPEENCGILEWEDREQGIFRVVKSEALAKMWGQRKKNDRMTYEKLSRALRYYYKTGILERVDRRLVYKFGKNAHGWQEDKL
# Procedure, shortened: as §1
# ETV3 = target: T12, ETV3 (Homo sapiens, UniProt P41162-2 1-143); settings: protein: recombinant; tags: N-terminal GST; dsDNA, one strand shown
# T12 sequence: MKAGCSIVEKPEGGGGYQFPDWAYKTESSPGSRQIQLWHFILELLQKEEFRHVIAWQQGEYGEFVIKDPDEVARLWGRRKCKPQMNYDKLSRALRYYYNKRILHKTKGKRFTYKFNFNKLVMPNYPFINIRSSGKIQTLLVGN
# Procedure, shortened: as §1
# ETV6 = ETV6 (Homo sapiens, UniProt P41212 1-452); settings: protein: recombinant; tags: N-terminal GST; dsDNA, one strand shown
# Procedure, shortened: as §1
# Chain of ETV1 (P50549 whole entry): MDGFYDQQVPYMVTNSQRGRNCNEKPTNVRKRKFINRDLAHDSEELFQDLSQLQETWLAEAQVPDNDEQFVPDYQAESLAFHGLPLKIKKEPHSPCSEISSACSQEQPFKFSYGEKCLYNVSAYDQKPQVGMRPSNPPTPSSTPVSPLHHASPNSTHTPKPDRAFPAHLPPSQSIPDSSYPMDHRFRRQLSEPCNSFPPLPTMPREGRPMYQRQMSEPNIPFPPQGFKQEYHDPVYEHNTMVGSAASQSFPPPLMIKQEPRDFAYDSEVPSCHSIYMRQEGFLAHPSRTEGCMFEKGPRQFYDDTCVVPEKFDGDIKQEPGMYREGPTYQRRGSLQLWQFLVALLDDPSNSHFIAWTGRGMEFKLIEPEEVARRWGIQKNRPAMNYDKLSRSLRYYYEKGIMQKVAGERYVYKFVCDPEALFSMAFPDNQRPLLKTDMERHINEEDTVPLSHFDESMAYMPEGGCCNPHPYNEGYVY
# Chain of ELF4 (Q99607 whole entry): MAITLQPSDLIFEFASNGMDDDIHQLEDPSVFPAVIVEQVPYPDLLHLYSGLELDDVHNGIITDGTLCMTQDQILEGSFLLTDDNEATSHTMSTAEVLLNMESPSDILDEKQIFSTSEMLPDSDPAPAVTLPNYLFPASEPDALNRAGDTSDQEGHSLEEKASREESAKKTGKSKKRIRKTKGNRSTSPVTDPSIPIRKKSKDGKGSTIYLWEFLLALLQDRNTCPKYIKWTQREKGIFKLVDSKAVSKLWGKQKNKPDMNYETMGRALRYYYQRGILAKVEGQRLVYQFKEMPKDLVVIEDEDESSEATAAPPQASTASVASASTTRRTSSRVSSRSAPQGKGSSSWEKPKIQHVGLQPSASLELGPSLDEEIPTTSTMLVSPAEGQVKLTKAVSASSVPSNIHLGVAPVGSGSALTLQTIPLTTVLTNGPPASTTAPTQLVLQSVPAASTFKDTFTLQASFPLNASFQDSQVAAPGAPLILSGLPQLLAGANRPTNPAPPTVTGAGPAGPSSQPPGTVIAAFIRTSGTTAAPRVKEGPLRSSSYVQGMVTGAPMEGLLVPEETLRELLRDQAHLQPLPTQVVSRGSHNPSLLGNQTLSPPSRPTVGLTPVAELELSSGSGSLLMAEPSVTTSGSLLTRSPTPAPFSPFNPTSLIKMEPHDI
# Chain of ETV6 (P41212 whole entry): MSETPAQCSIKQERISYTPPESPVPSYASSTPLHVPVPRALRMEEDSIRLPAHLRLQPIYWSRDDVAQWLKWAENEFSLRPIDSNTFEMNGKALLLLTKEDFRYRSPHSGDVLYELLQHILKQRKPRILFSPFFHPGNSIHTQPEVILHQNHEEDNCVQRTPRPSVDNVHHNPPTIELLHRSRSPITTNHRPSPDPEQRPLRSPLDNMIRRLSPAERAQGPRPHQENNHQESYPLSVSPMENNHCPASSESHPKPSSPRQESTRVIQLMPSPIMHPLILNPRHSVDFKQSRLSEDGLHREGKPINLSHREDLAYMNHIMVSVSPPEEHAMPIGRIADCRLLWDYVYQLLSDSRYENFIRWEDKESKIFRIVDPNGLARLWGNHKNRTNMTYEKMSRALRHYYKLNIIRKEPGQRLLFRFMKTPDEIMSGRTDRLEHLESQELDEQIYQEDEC
# Chain of HSF1 (Q00613 whole entry): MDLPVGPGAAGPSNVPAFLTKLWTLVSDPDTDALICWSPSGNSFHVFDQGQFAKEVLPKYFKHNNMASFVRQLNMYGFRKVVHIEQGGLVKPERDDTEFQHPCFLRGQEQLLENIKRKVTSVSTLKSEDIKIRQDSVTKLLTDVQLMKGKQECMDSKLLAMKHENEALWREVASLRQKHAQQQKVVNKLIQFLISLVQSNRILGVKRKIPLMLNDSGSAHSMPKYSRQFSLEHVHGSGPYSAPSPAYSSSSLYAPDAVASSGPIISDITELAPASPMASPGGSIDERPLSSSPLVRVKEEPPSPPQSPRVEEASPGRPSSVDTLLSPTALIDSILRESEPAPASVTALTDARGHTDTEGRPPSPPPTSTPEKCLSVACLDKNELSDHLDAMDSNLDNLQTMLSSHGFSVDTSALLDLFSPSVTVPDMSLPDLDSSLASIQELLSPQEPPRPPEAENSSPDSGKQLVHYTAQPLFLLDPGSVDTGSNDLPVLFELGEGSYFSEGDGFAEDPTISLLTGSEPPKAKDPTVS
# Chain of CRX (O43186 whole entry): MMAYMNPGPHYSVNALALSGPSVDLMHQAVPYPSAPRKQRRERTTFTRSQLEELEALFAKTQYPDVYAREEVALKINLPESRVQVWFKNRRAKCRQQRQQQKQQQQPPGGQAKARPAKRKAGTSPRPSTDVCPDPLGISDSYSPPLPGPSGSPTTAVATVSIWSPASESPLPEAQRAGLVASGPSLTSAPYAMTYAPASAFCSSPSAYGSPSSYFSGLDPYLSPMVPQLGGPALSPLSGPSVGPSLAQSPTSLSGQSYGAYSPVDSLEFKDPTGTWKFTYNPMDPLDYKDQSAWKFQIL
# Chain of ETV5 (P41161 whole entry): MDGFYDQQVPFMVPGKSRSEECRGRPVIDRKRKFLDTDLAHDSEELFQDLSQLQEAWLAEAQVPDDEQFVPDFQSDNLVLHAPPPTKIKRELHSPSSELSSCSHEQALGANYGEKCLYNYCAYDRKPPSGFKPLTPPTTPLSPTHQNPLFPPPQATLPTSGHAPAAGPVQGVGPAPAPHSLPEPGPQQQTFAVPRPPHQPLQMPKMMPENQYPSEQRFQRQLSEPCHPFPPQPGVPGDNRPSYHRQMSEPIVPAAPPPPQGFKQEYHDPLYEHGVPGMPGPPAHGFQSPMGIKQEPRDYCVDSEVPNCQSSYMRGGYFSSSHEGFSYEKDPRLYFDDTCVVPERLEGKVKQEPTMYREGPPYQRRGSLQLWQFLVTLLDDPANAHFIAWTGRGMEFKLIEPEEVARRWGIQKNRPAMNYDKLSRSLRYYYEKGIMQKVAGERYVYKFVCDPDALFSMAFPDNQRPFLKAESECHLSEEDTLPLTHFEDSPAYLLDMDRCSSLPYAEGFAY
sequence,measurement,setting,value
ATCCGG,binding signal,FEV,"4.68 fold enrichment (6-mer frequency, TF over GST control)"
same,binding signal,ETV5,"2.87 fold enrichment (6-mer frequency, TF over GST control)"
same,binding signal,HSF1,"1.31 fold enrichment (6-mer frequency, TF over GST control)"
same,binding signal,SPIC,"2.35 fold enrichment (6-mer frequency, TF over GST control)"
same,binding signal,ELF4,"2.17 fold enrichment (6-mer frequency, TF over GST control)"
same,binding signal,ELK4,"2.1 fold enrichment (6-mer frequency, TF over GST control)"
same,binding signal,ETV2,"2.6 fold enrichment (6-mer frequency, TF over GST control)"
same,binding signal,ELF3,"2.31 fold enrichment (6-mer frequency, TF over GST control)"
same,binding signal,CRX,"1.48 fold enrichment (6-mer frequency, TF over GST control)"
same,binding signal,ETV1,"2.66 fold enrichment (6-mer frequency, TF over GST control)"
same,binding signal,ERF,"2.34 fold enrichment (6-mer frequency, TF over GST control)"
same,binding signal,ETV3L,"2.49 fold enrichment (6-mer frequency, TF over GST control)"
same,binding signal,ETS2,"2.66 fold enrichment (6-mer frequency, TF over GST control)"
same,binding signal,SPDEF,"4.67 fold enrichment (6-mer frequency, TF over GST control)"
same,binding signal,ETV7,"2.25 fold enrichment (6-mer frequency, TF over GST control)"
same,binding signal,ELF5,"3.06 fold enrichment (6-mer frequency, TF over GST control)"
same,binding signal,ETV3,"2.9 fold enrichment (6-mer frequency, TF over GST control)"
same,binding signal,ETV6,"2.37 fold enrichment (6-mer frequency, TF over GST control)"
